Test results: PubChem BioAssay (NCATS)
Values joined by “and” are separate entries in the source; they are usually repeats but may differ in a detail not shown here. Equal values may be shown once. Inconclusive results are not listed. Where a structure was tested more than once in an assay, its records may differ in their call. Active and inactive are the calls of the source. Unless noted, calls follow the shape of the dose curve; as a rule, active = well fitted curve in the direction sought with a large enough effect; inconclusive = small, poorly fitted or top-dose-only effect, or another doubt; inactive = no such curve, though single readings can be large; an effect the other way counts as inactive or inconclusive.

biological target: Calcium and integrin-binding protein 1 (Homo sapiens) (UniProt Q99828); experiment: Primary qHTS for Identification of Calcium Integrin Binding Protein 1 (CIB1) Competitor (AID 1508620); settings: CIB1-GST / FITC-alphaIIb peptide fluorescence polarization; series mostly up to 114 µM; activity change, negative = inhibition: at the top concentration;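 also: GST tagged CIB1 binding a fluorescein labelled alphaIIb integrin peptide tracer; top concentration of the series differs between compounds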
Outline: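 CIB1-GST (1 uM final) and compound incubated 15 min at room temperature before adding FITC-alphaIIb peptide tracer (100 nM final). Competition for binding read by fluorescence polarization (ex 480, em 540) after another 15 min at room temperature.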
% is scaled to controls: 0 for no effect and ±100 for the full control effect.

Sequence of Calcium and integrin-binding protein 1 (Homo sapiens) (Q99828 whole entry, looked up): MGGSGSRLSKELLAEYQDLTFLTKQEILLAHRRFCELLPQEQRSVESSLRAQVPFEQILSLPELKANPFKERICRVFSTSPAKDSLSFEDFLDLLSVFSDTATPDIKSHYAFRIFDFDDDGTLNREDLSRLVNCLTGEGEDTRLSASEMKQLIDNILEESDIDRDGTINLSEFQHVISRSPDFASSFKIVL

Structure (SMILES)	activity change, negative = inhibition
CC1CCC2C(=CCC(O)C2(C)C)C1(C)Cc1c(O)cc(CO)c(C=O)c1O (stereo unspecified)	-1.71% [at 57.7 µM] (inactive)
CCCCn1c(-c2ccccc2)nc(-c2ccccc2)c1CN(Cc1ccc2c(c1)OCO2)Cc1ccc2c(c1)OCO2	-1.81% (inactive)
COc1ccc(CNC(=O)Nc2ncc([N+](=O)[O-])s2)cc1	-4.07% (inactive)

biological target: Cytochrome P450 2D6 (Homo sapiens) (UniProt P10635); experiment: Cytochrome P450 family 2 subfamily D member 6 (CYP2D6) small molecule antagonists: luciferase biochemical (cell-free) qHTS assay (AID 1645840; active = well fitted curve in the direction sought with a large enough effect in the repeat runs; an effect the other way counts as inactive or inconclusive; also: nearly all actives have a fitted effect of over 55% in size; also: potency is read from the fitted curve at half-maximal effect); settings: P450-Glo CYP2D6 enzyme, luciferin luminescence, 1 h; series mostly up to 57.4 µM; activity change, negative = inhibition: at the top concentration
Outline: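 P450-Glo luminescent screen: recombinant CYP2D6 enzyme–proluciferin substrate mix preincubated with compound 10 min at room temperature, then NADPH regeneration added for 1 h at room temperature. Detection reagent added for 20 min; luciferin light read as relative luminescence units.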

Sequence of Cytochrome P450 2D6 (Homo sapiens) (P10635 whole entry, looked up): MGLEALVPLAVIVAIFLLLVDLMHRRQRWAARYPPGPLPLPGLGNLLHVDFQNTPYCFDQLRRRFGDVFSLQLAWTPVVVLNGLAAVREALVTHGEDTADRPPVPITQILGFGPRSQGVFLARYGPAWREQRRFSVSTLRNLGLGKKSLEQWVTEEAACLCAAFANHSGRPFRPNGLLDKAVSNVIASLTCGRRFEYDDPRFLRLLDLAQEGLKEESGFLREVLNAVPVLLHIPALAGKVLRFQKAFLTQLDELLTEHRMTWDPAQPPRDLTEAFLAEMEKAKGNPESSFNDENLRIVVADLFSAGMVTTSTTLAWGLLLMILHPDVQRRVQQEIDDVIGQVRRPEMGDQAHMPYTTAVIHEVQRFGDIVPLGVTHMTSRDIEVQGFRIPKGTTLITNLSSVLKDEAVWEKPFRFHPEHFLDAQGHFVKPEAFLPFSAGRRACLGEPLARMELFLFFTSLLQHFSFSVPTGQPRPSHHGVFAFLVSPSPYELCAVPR

Structure (SMILES)	Potency	activity change, negative = inhibition
O=[N+]([O-])c1ccc(-[n+]2nc(-c3ccccc3)nn2-c2ccc(I)cc2)cc1	5.35 µM (active)	–
COc1cc2ncnc(Nc3ccc(Oc4ccccc4)cc3)c2cc1OC	19 µM (active)	–
Cn1c(NC[C@@H](N)Cc2ccccc2)nc(-c2ccncc2)c(-c2ccc3ccccc3c2)c1=O	19 µM (active)	–
CCOC(=O)c1cnn(-c2ccc(NC(=O)C(Cl)=C(Cl)Cl)cc2)c1C(F)(F)F	15.1 µM (active)	–
CC(=O)N1c2ccc(-c3ccc(C(=O)O)cc3)cc2C(Nc2ccc(Cl)cc2)CC1C (stereo unspecified)	–	-2.61% (inactive)
COc1ccc(C(=O)N(CCC(C)C)Cc2nc(C)c(C)n2Cc2ccccc2C)c(OC)c1	0.952 µM (active)	–
O=C(Nc1ccc(F)cc1)N1CCc2ccccc2C1c1ccc(C(F)(F)F)cc1 (stereo unspecified)	9.52 µM (active)	–
Cc1ccc(C(=O)N2CCN(c3ccc([N+](=O)[O-])cc3)CC2)cc1Cl	–	-24.9% (inactive)
CN(C)C(=O)c1cc2cnc(Nc3ccc(N4CCNCC4)cn3)nc2n1C1CCCC1	–	4.11% (inactive)
CCN1CCN(Cc2ccc(-c3cc4c(NC(C)c5ccccc5)ncnc4[nH]3)cc2)CC1 (stereo unspecified)	12 µM (active)	–
CN1CCN(C(=O)c2ccc(Nc3nccc(-c4cccs4)n3)cc2Cl)CC1	21.3 µM (active)	–
Cc1ccc2c(Nc3ccc(Cl)cc3)nccc2c1Nc1ncccc1-c1ncnc2nc[nH]c12	12 µM (active)	–
COc1ccccc1-c1cc(Nc2cccc(CS(N)(=O)=O)c2)ncn1	–	-14% (inactive)
CN(CCCNC(=O)c1ccc2nc3c(c(Cl)c2c1)CCCC3)Cc1ccccc1	1.34 µM (active)	–
C=CC(=O)Nc1cc(Nc2nccc(-c3cn(C)c4ccccc34)n2)c(OC)cc1N(C)CCN(C)C	23.9 µM (active)	–
CCN(CC)c1ccc(C(=C2C=CC(=[N+](CC)CC)C=C2)c2cc(S(=O)(=O)O)ccc2S(=O)(=O)[O-])cc1	15.5 µM (active)	–
Cc1[nH]c(/C=C2\C(=O)Nc3ccc(F)cc32)c(C)c1C(=O)NC[C@H](O)CN1CCOCC1	–	-1.61% (inactive)
CCCCn1c(-c2ccccc2)nc(-c2ccccc2)c1CN(Cc1ccc2c(c1)OCO2)Cc1ccc2c(c1)OCO2	0.849 µM (active)	–

biological target: Cytochrome P450 2C9 (Homo sapiens) (UniProt P11712); experiment: Cytochrome P450 family 2 subfamily C member 9 (CYP2C9) small molecule antagonists: luciferase biochemical (cell-free) qHTS assay (AID 1645842; active = well fitted curve in the direction sought with a large enough effect in the repeat runs; an effect the other way counts as inactive or inconclusive; also: nearly all actives have a fitted effect of over 55% in size; also: potency is read from the fitted curve at half-maximal effect); settings: P450-Glo CYP2C9 enzyme assay, luciferin luminescence; series mostly up to 57.4 µM; activity change, negative = inhibition: at the top concentration
Outline: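 Luminescence, after 20 min with luciferin detection reagent, reflected CYP2C9 turnover during a 1 h NADPH-driven reaction at 37C. Enzyme-substrate mix contained 0.4% bovine serum albumin and was preincubated with compound 10 min at room temperature.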

Sequence of Cytochrome P450 2C9 (Homo sapiens) (P11712 whole entry, looked up): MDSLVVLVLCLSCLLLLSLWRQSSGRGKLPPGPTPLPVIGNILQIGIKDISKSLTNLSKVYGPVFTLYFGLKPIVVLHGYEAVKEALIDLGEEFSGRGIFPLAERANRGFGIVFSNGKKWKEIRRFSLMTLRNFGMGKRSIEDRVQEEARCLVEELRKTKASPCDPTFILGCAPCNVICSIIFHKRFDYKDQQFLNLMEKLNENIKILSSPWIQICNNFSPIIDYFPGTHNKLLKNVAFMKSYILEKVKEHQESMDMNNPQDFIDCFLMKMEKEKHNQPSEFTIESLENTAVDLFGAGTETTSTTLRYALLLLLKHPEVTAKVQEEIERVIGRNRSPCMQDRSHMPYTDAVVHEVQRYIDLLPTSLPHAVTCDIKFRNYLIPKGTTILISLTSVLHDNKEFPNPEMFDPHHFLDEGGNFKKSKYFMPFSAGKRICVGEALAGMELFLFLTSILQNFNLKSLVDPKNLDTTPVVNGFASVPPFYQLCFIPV

Structure (SMILES)	Potency	activity change, negative = inhibition
O=[N+]([O-])c1ccc(-[n+]2nc(-c3ccccc3)nn2-c2ccc(I)cc2)cc1	19 µM (active)	–
COc1cc2ncnc(Nc3ccc(Oc4ccccc4)cc3)c2cc1OC	16.9 µM (active)	–
CCC(C)n1cc(C)c2c(C(=O)NCc3c(C)cc(C)[nH]c3=O)cc(-c3ccc(N4CCNCC4)nc3)cc21 (stereo unspecified)	2.13 µM (active)	–
CCOC(=O)c1cnn(-c2ccc(NC(=O)C(Cl)=C(Cl)Cl)cc2)c1C(F)(F)F	6.74 µM (active)	–
CC(=O)N1c2ccc(-c3ccc(C(=O)O)cc3)cc2C(Nc2ccc(Cl)cc2)CC1C (stereo unspecified)	8.49 µM (active)	–
COc1ccc(C(=O)N(CCC(C)C)Cc2nc(C)c(C)n2Cc2ccccc2C)c(OC)c1	21.3 µM (active)	–
O=C(Nc1ccc(F)cc1)N1CCc2ccccc2C1c1ccc(C(F)(F)F)cc1 (stereo unspecified)	5.35 µM (active)	–
Cc1ccc(C(=O)N2CCN(c3ccc([N+](=O)[O-])cc3)CC2)cc1Cl	16.9 µM (active)	–
CCN1CCN(Cc2ccc(-c3cc4c(NC(C)c5ccccc5)ncnc4[nH]3)cc2)CC1 (stereo unspecified)	–	-29.4% (inactive)
CN1CCN(C(=O)c2ccc(Nc3nccc(-c4cccs4)n3)cc2Cl)CC1	0.674 µM (active)	–
Cc1ccc2c(Nc3ccc(Cl)cc3)nccc2c1Nc1ncccc1-c1ncnc2nc[nH]c12	12 µM (active)	–
COc1ccccc1-c1cc(Nc2cccc(CS(N)(=O)=O)c2)ncn1	9.52 µM (active)	–
COc1cc2ncnc(Oc3cccc(NC(=O)Nc4cc(C(C)(C)C(F)(F)F)on4)c3)c2cc1OC	12 µM (active)	–
CN(CCCNC(=O)c1ccc2nc3c(c(Cl)c2c1)CCCC3)Cc1ccccc1	15.1 µM (active)	–
CCN(CC)c1ccc(C(=C2C=CC(=[N+](CC)CC)C=C2)c2cc(S(=O)(=O)O)ccc2S(=O)(=O)[O-])cc1	13.8 µM (active)	–
Cc1[nH]c(/C=C2\C(=O)Nc3ccc(F)cc32)c(C)c1C(=O)NC[C@H](O)CN1CCOCC1	–	-1.97% (inactive)
CCCCn1c(-c2ccccc2)nc(-c2ccccc2)c1CN(Cc1ccc2c(c1)OCO2)Cc1ccc2c(c1)OCO2	2.68 µM (active)	–
COc1ccc(CNC(=O)Nc2ncc([N+](=O)[O-])s2)cc1	7.56 µM (active)	–
O=C(NCc1ccc(Oc2ccccc2)cc1)c1nc(-c2cc(Br)c(O)c(Br)c2)no1	0.849 µM (active)	–

system: not listed separately; experiment: Primary qHTS for inhibitors of nuclear receptor binding SET domain protein 2 (NSD2) in an isogenic RCH-ACV NSD2 p.E1099K mutant (9B) (AID 1645876); settings: RCH-ACV (leukaemia line) NSD2 E1099K (9B) viability, CellTiter-Glo, 72 h; series mostly up to 44.9 µM; activity change, negative = viability loss: at the top concentration; also: nearly all actives have a fitted effect of over 70% in size; also: potency is read from the fitted curve at half-maximal effect

Structure (SMILES)	activity change, negative = viability loss	Potency
COc1cc([C@@H](CC(=O)O)c2ccc(C)c(CN3C[C@@H](C)Oc4ccccc4S3(=O)=O)c2)cc2nnn(C)c12	-39.9% (inactive)	–
O=[N+]([O-])c1ccc(-[n+]2nc(-c3ccccc3)nn2-c2ccc(I)cc2)cc1	-13.7% (inactive)	–
COc1ccccc1NC(=O)Nc1ccc2ccccc2c1	–	25.8 µM (active)
COc1cc2ncnc(Nc3ccc(Oc4ccccc4)cc3)c2cc1OC	–	4.59 µM (active)
CCC(C)n1cc(C)c2c(C(=O)NCc3c(C)cc(C)[nH]c3=O)cc(-c3ccc(N4CCNCC4)nc3)cc21 (stereo unspecified)	–	20.5 µM (active)
Cn1c(NC[C@@H](N)Cc2ccccc2)nc(-c2ccncc2)c(-c2ccc3ccccc3c2)c1=O	–	18.6 µM (active)
CC1(C)CC[C@]2(C(=O)OC3OC(CO)C(O)C(O)C3O)CC[C@]3(C)C(=CCC4[C@@]5(C)CC[C@H](OC6OC(C(=O)O)C(O)C(O)C6O)C(CO)(CO)C5CC[C@]43C)[C@@H]2C1 (stereo partly specified)	–	0.869 µM (active)
Nc1ncnc2c1ncn2[C@@H]1O[C@H](CO)C[C@H]1O	–	10.3 µM (active) and inactive
CCOC(=O)c1cnn(-c2ccc(NC(=O)C(Cl)=C(Cl)Cl)cc2)c1C(F)(F)F	–	11.5 µM (active)
CC(=O)N1c2ccc(-c3ccc(C(=O)O)cc3)cc2C(Nc2ccc(Cl)cc2)CC1C (stereo unspecified)	–	0.0325 µM (active)
COc1ccc(C(=O)N(CCC(C)C)Cc2nc(C)c(C)n2Cc2ccccc2C)c(OC)c1	–	11.5 µM (active)
O=C(Nc1ccc(F)cc1)N1CCc2ccccc2C1c1ccc(C(F)(F)F)cc1 (stereo unspecified)	–	18.3 µM (active)
C[C@@H]1COCCN1c1cc(C2(S(C)(=N)=O)CC2)nc(-c2ccnc3[nH]ccc23)n1 (stereo partly specified)	–	662 nM (active) and 3.66 µM (active)
Cc1ccc(C(=O)N2CCN(c3ccc([N+](=O)[O-])cc3)CC2)cc1Cl	–	12.9 µM (active)
CN(C)C(=O)c1cc2cnc(Nc3ccc(N4CCNCC4)cn3)nc2n1C1CCCC1	–	4.09 µM (active)
C=C1/C(=C/C=C2\CCC[C@]3(C)[C@@H]([C@H](C)/C=C/C(=O)C4CC4)CC[C@@H]23)C[C@@H](O)C[C@@H]1O	–	16.3 µM (active)

Structure (SMILES)	activity change, negative = viability loss	Potency
CC1OC2OC3C(OCC(O)C3O)OC(=O)C34CCC(C)(C)CC3C3=CCC5C6(C)CC(O)C(OC7OC(CO)C(O)C(O)C7OC7OCC(OC(=O)CC(C)(O)CC(=O)OC1C(OC1OCC(O)C(O)C1O)C2O)C(O)C7O)C(C)(CO)C6CCC5(C)C3(C)CC4O (stereo unspecified)	–	2.52 µM (active)
CC(C)(C)c1ccc(-c2nc3ccccc3[nH]2)cc1	–	8.93 µM (active)
CCN1CCN(Cc2ccc(-c3cc4c(NC(C)c5ccccc5)ncnc4[nH]3)cc2)CC1 (stereo unspecified)	–	4.59 µM (active)
CN1CCN(C(=O)c2ccc(Nc3nccc(-c4cccs4)n3)cc2Cl)CC1	–	7.28 µM (active)
Cc1ccc2c(Nc3ccc(Cl)cc3)nccc2c1Nc1ncccc1-c1ncnc2nc[nH]c12	–	18.4 µM (active)
COc1ccccc1-c1cc(Nc2cccc(CS(N)(=O)=O)c2)ncn1	–	4.09 µM (active)
CC1(C)CC23[C@@H]4CC(=O)[C@@H]2COC(=O)[C@@H]3CC[C@H]41	–	12.9 µM (active)
O=C(NNc1ccccc1)c1ccncc1	–	inactive
CN(CCCNC(=O)c1ccc2nc3c(c(Cl)c2c1)CCCC3)Cc1ccccc1	–	12.9 µM (active)
C=CC(=O)Nc1cc(Nc2nccc(-c3cn(C)c4ccccc34)n2)c(OC)cc1N(C)CCN(C)C	–	3.32 µM (active)
CCN(CCCOc1ccc2c(Nc3cc(CC(=O)Nc4cccc(F)c4)[nH]n3)ncnc2c1)CCOP(=O)(O)O	–	5.9 µM (active)
OCC(Cc1ccccc1)Nc1nc(Oc2ccc3c(c2)CCC3)nc2c1ncn2Cc1ccc(-c2ccccc2)cc1 (stereo unspecified)	–	16.3 µM (active)
O=C(NC(NC(=S)Nc1ccc(F)c([N+](=O)[O-])c1)C(Cl)(Cl)Cl)C(c1ccccc1)c1ccccc1 (stereo unspecified)	–	5.41 µM (active) and 16.4 µM (active)
Cc1[nH]c(/C=C2\C(=O)Nc3ccc(F)cc32)c(C)c1C(=O)NC[C@H](O)CN1CCOCC1	–	6.49 µM (active) and 9.34 µM (active)
COc1ccc(CNC(=O)Nc2ncc([N+](=O)[O-])s2)cc1	–	18.6 µM (active)
